Laboratory results: PMC12820563, “FoxP3 forms a head-to-head dimer in vivo and stabilizes its multimerization on adjacent microsatellites”
The full ranking holds about 16,000 sequences; the median of “rpm ratio (pull-down/input)” is about 0.94, and the highest 2% start at about 1.7. Shown is part of a subset that was picked to be rich in the highest values.

Target: T1, MBP-FoxP1dN (Mus musculus, UniProt P58462 326-579)
T1 sequence: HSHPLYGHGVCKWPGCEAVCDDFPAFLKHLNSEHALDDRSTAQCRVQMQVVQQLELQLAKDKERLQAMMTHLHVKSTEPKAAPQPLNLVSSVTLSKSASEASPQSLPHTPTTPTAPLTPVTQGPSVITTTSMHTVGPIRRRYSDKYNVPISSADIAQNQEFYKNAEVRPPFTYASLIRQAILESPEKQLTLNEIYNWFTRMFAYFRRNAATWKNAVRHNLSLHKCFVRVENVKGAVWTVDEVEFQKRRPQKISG
Test: PD-seq (MBP pull-down with sequencing); 20 mM Tris-HCl pH 7.5, 100 mM NaCl, 1.5 mM MgCl2, 0.4 uM protein, 0.1 uM dsDNA library, 30 min, room temperature, amylose pull-down; high values mean tight binding
Conditions: protein: recombinant; tags: His6-MBP; chain copies: 2; dsDNA, one strand shown
Method in brief: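 Binding is the reads-per-million enrichment of pull-down relative to input, pooled across replicates. For this, 0.4 µM His6-MBP-tagged mouse FoxP3 or FoxP1 fragment lacking the N-terminus, made in E. coli, was incubated with 0.1 µM Klenow-filled double-stranded degenerate DNA library for 30 min at room temperature in Tris pH 7.5 buffer with NaCl and MgCl2. Complexes bound to amylose resin were washed three times before proteinase K released the DNA for PCR barcoding and Illumina sequencing.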

Row | Sequence | binding signal
1 | GATGATTGTTCTCCCAGCTGATGAATTTGTGTTATCGAGTAAACAAATTTTCCTAATCTTTCTGTTCAAGCGCCATCTAC | 2.08 RPM ratio (pull-down/input)
2 | GATGATTGTTCTCCCAGCTGATGAATTCCATAAGTCGAGTAAACAAATTTTCCTAATCTTTCTGTTCAAGCGCCATCTAC | 0.896 RPM ratio (pull-down/input)
3 | GATGATTGTTCTCCCAGCTGATGAATTTTATTTTTCGAGTAAACAAATTTTCCTAATCTTTCTGTTCAAGCGCCATCTAC | 1.96 RPM ratio (pull-down/input)
4 | GATGATTGTTCTCCCAGCTGATGAATTGAAAATCTCGAGTAAACAAATTTTCCTAATCTTTCTGTTCAAGCGCCATCTAC | 0.791 RPM ratio (pull-down/input)
5 | GATGATTGTTCTCCCAGCTGATGAATTGCACTCCTCGAGTAAACAAATTTTCCTAATCTTTCTGTTCAAGCGCCATCTAC | 1.15 RPM ratio (pull-down/input)
6 | GATGATTGTTCTCCCAGCTGATGAATTGTGCTGCTCGAGTAAACAAATTTTCCTAATCTTTCTGTTCAAGCGCCATCTAC | 0.988 RPM ratio (pull-down/input)
7 | GATGATTGTTCTCCCAGCTGATGAATTGTCAACTTCGAGTAAACAAATTTTCCTAATCTTTCTGTTCAAGCGCCATCTAC | 1.31 RPM ratio (pull-down/input)
8 | GATGATTGTTCTCCCAGCTGATGAATTGTGAAGCTCGAGTAAACAAATTTTCCTAATCTTTCTGTTCAAGCGCCATCTAC | 0.905 RPM ratio (pull-down/input)
9 | GATGATTGTTCTCCCAGCTGATGAATTAAATGTATCGAGTAAACAAATTTTCCTAATCTTTCTGTTCAAGCGCCATCTAC | 1.4 RPM ratio (pull-down/input)
10 | GATGATTGTTCTCCCAGCTGATGAATTATTTGATTCGAGTAAACAAATTTTCCTAATCTTTCTGTTCAAGCGCCATCTAC | 1.05 RPM ratio (pull-down/input)
11 | GATGATTGTTCTCCCAGCTGATGAATTGCAATGTTCGAGTAAACAAATTTTCCTAATCTTTCTGTTCAAGCGCCATCTAC | 1.42 RPM ratio (pull-down/input)
12 | GATGATTGTTCTCCCAGCTGATGAATTTTAATCCTCGAGTAAACAAATTTTCCTAATCTTTCTGTTCAAGCGCCATCTAC | 0.832 RPM ratio (pull-down/input)
13 | GATGATTGTTCTCCCAGCTGATGAATTGTGATGCTCGAGTAAACAAATTTTCCTAATCTTTCTGTTCAAGCGCCATCTAC | 1.54 RPM ratio (pull-down/input)
14 | GATGATTGTTCTCCCAGCTGATGAATTCCTGTGTTCGAGTAAACAAATTTTCCTAATCTTTCTGTTCAAGCGCCATCTAC | 1.26 RPM ratio (pull-down/input)
15 | GATGATTGTTCTCCCAGCTGATGAATTGATGTTTTCGAGTAAACAAATTTTCCTAATCTTTCTGTTCAAGCGCCATCTAC | 2.82 RPM ratio (pull-down/input)
16 | GATGATTGTTCTCCCAGCTGATGAATTGTATGTATCGAGTAAACAAATTTTCCTAATCTTTCTGTTCAAGCGCCATCTAC | 1.67 RPM ratio (pull-down/input)
17 | GATGATTGTTCTCCCAGCTGATGAATTCTCGCGCTCGAGTAAACAAATTTTCCTAATCTTTCTGTTCAAGCGCCATCTAC | 0.835 RPM ratio (pull-down/input)
18 | GATGATTGTTCTCCCAGCTGATGAATTGTTGACATCGAGTAAACAAATTTTCCTAATCTTTCTGTTCAAGCGCCATCTAC | 2.54 RPM ratio (pull-down/input)
19 | GATGATTGTTCTCCCAGCTGATGAATTTTTGATGTCGAGTAAACAAATTTTCCTAATCTTTCTGTTCAAGCGCCATCTAC | 1.3 RPM ratio (pull-down/input)
20 | GATGATTGTTCTCCCAGCTGATGAATTGTTGTCATCGAGTAAACAAATTTTCCTAATCTTTCTGTTCAAGCGCCATCTAC | 2.36 RPM ratio (pull-down/input)
21 | GATGATTGTTCTCCCAGCTGATGAATTCTGGCTGTCGAGTAAACAAATTTTCCTAATCTTTCTGTTCAAGCGCCATCTAC | 0.808 RPM ratio (pull-down/input)

Row | Sequence | binding signal
22 | GATGATTGTTCTCCCAGCTGATGAATTATTGTCATCGAGTAAACAAATTTTCCTAATCTTTCTGTTCAAGCGCCATCTAC | 1.86 RPM ratio (pull-down/input)
23 | GATGATTGTTCTCCCAGCTGATGAATTCTATTAGTCGAGTAAACAAATTTTCCTAATCTTTCTGTTCAAGCGCCATCTAC | 1.14 RPM ratio (pull-down/input)
24 | GATGATTGTTCTCCCAGCTGATGAATTGTGTGTTTCGAGTAAACAAATTTTCCTAATCTTTCTGTTCAAGCGCCATCTAC | 1.57 RPM ratio (pull-down/input)
25 | GATGATTGTTCTCCCAGCTGATGAATTTGGTATTTCGAGTAAACAAATTTTCCTAATCTTTCTGTTCAAGCGCCATCTAC | 1.07 RPM ratio (pull-down/input)
26 | GATGATTGTTCTCCCAGCTGATGAATTGGACAAATCGAGTAAACAAATTTTCCTAATCTTTCTGTTCAAGCGCCATCTAC | 1.05 RPM ratio (pull-down/input)
27 | GATGATTGTTCTCCCAGCTGATGAATTGGGGCAATCGAGTAAACAAATTTTCCTAATCTTTCTGTTCAAGCGCCATCTAC | 1.01 RPM ratio (pull-down/input)
28 | GATGATTGTTCTCCCAGCTGATGAATTGTATCTGTCGAGTAAACAAATTTTCCTAATCTTTCTGTTCAAGCGCCATCTAC | 1.08 RPM ratio (pull-down/input)
29 | GATGATTGTTCTCCCAGCTGATGAATTGTCACAGTCGAGTAAACAAATTTTCCTAATCTTTCTGTTCAAGCGCCATCTAC | 1.08 RPM ratio (pull-down/input)
30 | GATGATTGTTCTCCCAGCTGATGAATTTTTGCTGTCGAGTAAACAAATTTTCCTAATCTTTCTGTTCAAGCGCCATCTAC | 1.59 RPM ratio (pull-down/input)
31 | GATGATTGTTCTCCCAGCTGATGAATTACAAACATCGAGTAAACAAATTTTCCTAATCTTTCTGTTCAAGCGCCATCTAC | 2.67 RPM ratio (pull-down/input)
32 | GATGATTGTTCTCCCAGCTGATGAATTATTCGTTTCGAGTAAACAAATTTTCCTAATCTTTCTGTTCAAGCGCCATCTAC | 1.01 RPM ratio (pull-down/input)
33 | GATGATTGTTCTCCCAGCTGATGAATTTGTCAAATCGAGTAAACAAATTTTCCTAATCTTTCTGTTCAAGCGCCATCTAC | 1.17 RPM ratio (pull-down/input)
34 | GATGATTGTTCTCCCAGCTGATGAATTAGTCCTCTCGAGTAAACAAATTTTCCTAATCTTTCTGTTCAAGCGCCATCTAC | 0.936 RPM ratio (pull-down/input)
35 | GATGATTGTTCTCCCAGCTGATGAATTATCATCATCGAGTAAACAAATTTTCCTAATCTTTCTGTTCAAGCGCCATCTAC | 1.12 RPM ratio (pull-down/input)
36 | GATGATTGTTCTCCCAGCTGATGAATTTAACGCCTCGAGTAAACAAATTTTCCTAATCTTTCTGTTCAAGCGCCATCTAC | 0.91 RPM ratio (pull-down/input)
37 | GATGATTGTTCTCCCAGCTGATGAATTTATTTTCTCGAGTAAACAAATTTTCCTAATCTTTCTGTTCAAGCGCCATCTAC | 1.77 RPM ratio (pull-down/input)
38 | GATGATTGTTCTCCCAGCTGATGAATTAAAGCGCTCGAGTAAACAAATTTTCCTAATCTTTCTGTTCAAGCGCCATCTAC | 0.953 RPM ratio (pull-down/input)
39 | GATGATTGTTCTCCCAGCTGATGAATTTATTTCATCGAGTAAACAAATTTTCCTAATCTTTCTGTTCAAGCGCCATCTAC | 1.16 RPM ratio (pull-down/input)
40 | GATGATTGTTCTCCCAGCTGATGAATTGTGTTAATCGAGTAAACAAATTTTCCTAATCTTTCTGTTCAAGCGCCATCTAC | 1.27 RPM ratio (pull-down/input)
41 | GATGATTGTTCTCCCAGCTGATGAATTATTTATGTCGAGTAAACAAATTTTCCTAATCTTTCTGTTCAAGCGCCATCTAC | 1.83 RPM ratio (pull-down/input)
42 | GATGATTGTTCTCCCAGCTGATGAATTACTGATGTCGAGTAAACAAATTTTCCTAATCTTTCTGTTCAAGCGCCATCTAC | 1.37 RPM ratio (pull-down/input)
